# Inconclusive results are not listed. Activity calls are given as the source filed them. Calls follow the shape of the full dose curve.
# Experiment: qHTS assay for small molecule disruptors of the mitochondrial membrane potential - cell viability (AID 720634);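 also: human HepG2 liver cancer cells; nearly all actives have a fitted effect of over 20% in size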
# Details: HepG2 viability, ATP luminescence (CellTiter-Glo), 1 h; series mostly up to 83.2 µM
# Description: U.S. Tox21 Program National Center for Advancing Translational Sciences [NCATS] NIH Chemical Genomics Center [NCGC] U.S. Environmental Protection Agency [EPA] National Institutes of Environmental Health Sciences [NIEHS] National Toxicology Program [NTP] U.S. Food and Drug Administration [FDA] Tox21 Assay Overview: Mitochondrial membrane potential (MMP), one of the parameters for mitochondrial function, is generated by mitochondrial electron transport chain that creates an electrochemical gradient by a series of redox reactions. This gradient drives the synthesis of ATP, a crucial molecule for various cellular processes. Measuring MMP in living cells is commonly used to assess the effect of chemicals on mitochondrial function; decreases in MMP can be detected using lipophilic cationic fluorescent dyes. […] The dye accumulates in the mitochondria of healthy cells as aggregates, with red fluorescence. The mitochondrial potential decreases and the dye could not accumulate in the mitochondria and remains in the cytoplasm in monomers, with green fluorescence. In addition to the mitochondrial potential assay, these cells were also used to test the cytotoxicity by determining the cell viability in the culture based on the quantitation of ATP present. The cytotoxicity was measured in the same assay well of MMP assay.
# Tox21 Assay Protocol Summary: 2,000 HepG2 cells in 5 uL/well were dispensed into black, clear-bottom 1536-well plates using a Multidrop Combi (Thermo Scientific) dispenser. The assay plates were incubated for an overnight at 37 C to allow cells to attach to the wells, followed by the transfer of 23 nL compound or DMSO vehicle by a pin tool (Kalypsys). The plates were incubated for 1 hr at 37 C and 5% CO2, followed by the addition of 5 uL of 2X m-MPI dye into each well using Flying Reagent Dispenser (Aurora Discovery) and then CellTiter-Glo reagent was added at 4 uL/well and incubated 30 min at room temperature. Then luminescence intensity was quantified on a ViewLux CCD-based plate reader.
row,SMILES,outcome
1,CCCCCCCC(=O)N(C)C,inactive
2,CCC(=O)OCCOc1ccccc1,inactive
3,CC(=O)OC1CCC(C(C)(C)C)CC1 (stereo not given),inactive
4,CCCCCCCCCCCCCC(=O)OCC,inactive
5,CC(O)CCCCn1c(=O)c2c(ncn2C)n(C)c1=O (stereo not given),inactive
6,C=CC(=O)OCC[N+](C)(C)C,inactive
7,O=C(CCBr)N1CCN(C(=O)CCBr)CC1,inactive
8,CCOC(=O)CC(C(C)=O)C(C)=O,inactive
9,CCCCCCC(O)CO (stereo not given),inactive
10,NCC1CCC(C(=O)Oc2ccc(CCC(=O)O)cc2)CC1 (stereo not given),inactive
11,CC1(C)CC(N)CC(C)(C)N1,inactive
12,Cc1ccccc1OCC(=O)O,inactive
13,COC(=O)/C=C(\C)CCC=C(C)C,inactive
14,CCCCN1C(=O)c2ccccc2C1=O,inactive
15,O=C(c1ccccc1)c1cccc(O)c1,inactive
16,CCCCS,inactive
17,CC(C)(O)c1ccc(C(C)(C)O)cc1,inactive
18,CC(=O)SC[C@@H](C)C(=O)N1CCC[C@H]1C(=O)N[C@@H](Cc1ccccc1)C(=O)O,inactive
19,O=CN1CCCCC1,inactive
20,CCCCCCCCCCCC(C)=O,inactive

row,SMILES,outcome
1,CCC(C)(C)C,inactive
2,CCc1ccc(CC)cc1,inactive
3,CCC(C)SSC(C)CC (stereo not given),inactive
4,COC(=O)N/N=C/c1c[n+]([O-])c2ccccc2[n+]1[O-],inactive
5,CCOc1ccccc1OCCN[C@H](C)Cc1ccc(OC)c(S(N)(=O)=O)c1,inactive
6,CC(=O)Nc1ccc(S(=O)(=O)Nc2cc(C)on2)cc1,inactive
7,O=c1c(O)c(O)c1=O,inactive
8,NNC(=O)CCCCC(=O)NN,inactive
9,CCN1CCN(C(=O)N[C@@H](C(=O)N[C@@H]2C(=O)N3[C@@H]2SC(C)(C)[C@H]3C(=O)O)c2ccccc2)C(=O)C1=O,inactive
10,Nc1cc(S(=O)(=O)O)ccc1O,inactive
11,NC[C@H]1O[C@H](O[C@H]2[C@H](O)[C@@H](O[C@H]3O[C@H](CO)[C@@H](O)[C@H](N)[C@H]3O)[C@H](N)C[C@@H]2N)[C@H](N)[C@@H](O)[C@@H]1O,inactive
12,C=C(C)C(=O)OCCCC,inactive
13,C[n+]1ccccc1/C=N/O,inactive
14,C[C@H]1COc2c(C3(N)CC3)c(F)cc3c(=O)c(C(=O)O)cn1c23,inactive
15,CCCCNCC,inactive
16,O=S(=O)(O)CC(O)CCl (stereo not given),inactive
17,COC(=O)c1ccccc1Cl,inactive
18,COc1cc2nc(N3CCN(C(=O)C4CCCO4)CC3)nc(N)c2cc1OC (stereo not given),inactive
19,CCNC(=O)C(C)OC(=O)Nc1ccccc1 (stereo not given),inactive
20,CCN(CC)CC,inactive

# From PubChem BioAssay (Tox21)
